Measurements published in the supplement of paper PMC12636033.
± gives the standard deviation of the averaged measurements. Whole data set: some 33,000 sequences, median “E-score (rank enrichment, -0.5 to 0.5)” near -0.0028, cut for the highest 2% near 0.23. This is one part of a sample in which the highest values are shown more often than they occur.

Test system: 2Sb-muMax20 (muMax20 with two 1,3-bis(methyl)benzene Cys staples, A13C/A17C and Q88C/A92C, C-terminal Lys)
Experiment: PBM 8-mer E-score (E-score (rank enrichment, -0.5 to 0.5)); higher = stronger preferential binding
Description: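 Protein binding microarray (universal PBM chip covering all 10-mers in fixed probe flanks) with chemically synthesized human Max(13-93) bHLH-LZ analogs (not full-length Max) bearing noncanonical residues (hArg, Tha, Aib, Nle at 65) and aromatic Cys staples. Read-out per 8-mer (and its reverse complement): E-score (rank-based enrichment, -0.5 to 0.5) and Z-score of median probe intensity.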

| Sequence | PBM 8-mer E-score |
| --- | --- |
| GCTACATA | -0.0387 ± 0.017 |
| CGTATAAG | 0.0878 ± 0.037 |
| ACCCAAGT | 0.282 ± 0.052 |
| ATGATCAG | -0.0255 ± 0.099 |
| CTTGTGTA | 0.116 ± 0.033 |
| TCGGGCAA | -0.0563 ± 0.02 |
| CCCAAATA | 0.24 ± 0.02 |
| ATATCCAT | 0.137 ± 0.14 |
| AAAAACAA | 0.158 ± 0.049 |
| ACGTGGAC | 0.15 ± 0.054 |
| ATTAATAG | 0.186 ± 0.045 |
| ACATACAC | 0.127 ± 0.016 |
| ATATCCCG | 0.0587 ± 0.04 |
| AGGAAGGC | -0.0526 ± 0.077 |
| ATACAGTG | 0.237 ± 0.028 |
| CCCCCAAC | -0.195 ± 0.066 |
| CCCAACTA | 0.242 ± 0.0045 |
| ACATGCAC | 0.0993 ± 0.062 |
| AATTCCCC | 0.162 ± 0.019 |
| CGGTATTC | -0.204 ± 0.072 |
| GCGGCGAC | -0.148 ± 0.0016 |
| GTCGCGAC | 0.291 ± 0.0036 |

| Sequence | PBM 8-mer E-score |
| --- | --- |
| ATTATAAG | 0.205 ± 0.057 |
| GTACCCCA | 0.195 ± 0.023 |
| AATGACCG | -0.0804 ± 0.021 |
| GAATAGAC | 0.00351 ± 0.056 |
| CACGCGTG | 0.303 ± 0.039 |
| ACCTATCG | 0.13 ± 0.048 |
| ATAGGGTA | 0.123 ± 0.025 |
| ATCGCGAT | 0.255 ± 0.036 |
| CTGTATGC | 0.0233 ± 0.062 |
| GACATTAA | 0.0446 ± 0.036 |
| ACCCACCA | 0.274 ± 0.027 |
| AAGATACT | 0.151 ± 0.031 |
| ATTGTACA | 0.241 ± 0.042 |
| CGGCTGAG | -0.16 ± 0.018 |
| TGAAACAA | 0.261 ± 0.053 |
| ACATGTAC | 0.309 ± 0.014 |
| CGACGTGA | 0.0209 ± 0.0095 |
| ATGATCCG | -0.186 ± 0.035 |
| CCATATGC | 0.125 ± 0.064 |
| ACTTCAAA | -0.125 ± 0.065 |
| AAAGATAA | 0.124 ± 0.033 |
| ATACAAGC | 0.284 ± 0.043 |

| Sequence | PBM 8-mer E-score |
| --- | --- |
| AACGCGGA | -0.0532 ± 0.04 |
| AACAACAC | 0.2764 ± 0.0019 |
| ACGTGGAT | 0.207 ± 0.043 |
| CATCGCGA | 0.056 ± 0.036 |
| ATTAAGTA | 0.236 ± 0.026 |
| CGTGGGTA | 0.00707 ± 0.0098 |
| CTTACACC | -0.035 ± 0.078 |
| CGAATGCC | -0.00354 ± 0.078 |
| GCTGCACA | -0.179 ± 0.029 |
| ATAAGGAA | -0.0755 ± 0.029 |
| CCCACCCG | 0.335 ± 0.042 |
| GGGGATAA | 0.234 ± 0.063 |
| TAAGATAA | 0.0702 ± 0.044 |
| ATCGGCTG | -0.182 ± 0.06 |
| TCGCCCAA | -0.0719 ± 0.021 |
| AACACGTC | 0.0373 ± 0.11 |
| ATAAATAT | 0.239 ± 0.042 |
| AGGTGGGA | 0.13 ± 0.12 |
| CTCTTAAG | -0.0478 ± 0.022 |
| TAACGTTA | 0.0083 ± 0.027 |
| ACTACTAC | 0.0819 ± 0.046 |
| CGTGGAAG | 0.0947 ± 0.13 |

| Sequence | PBM 8-mer E-score |
| --- | --- |
| AGTGGTAT | 0.0204 ± 0.062 |
| ACATTCTC | -0.0346 ± 0.019 |
| ATGTGTTG | 0.197 ± 0.039 |
| CGGTGTAA | -0.0426 ± 0.082 |
| GGGCGACC | -0.0448 ± 0.029 |
| CGGATGTA | -0.172 ± 0.005 |
| CCCTATTA | 0.0897 ± 0.046 |
| CACGTGGC | 0.317 ± 0.015 |
| TACCTATA | 0.116 ± 0.032 |
| AGACCTAG | -0.205 ± 0.0049 |
| ACTATATG | 0.143 ± 0.052 |
| ATGAAAAC | 0.0577 ± 0.019 |
| ACAAATGT | 0.148 ± 0.026 |
| ACTATATA | 0.285 ± 0.058 |
| AAACGTGG | 0.0929 ± 0.011 |
| AAACCTAG | 0.000475 ± 0.031 |
| CCCCGCCA | 0.309 ± 0.031 |
| ATGGGAAA | 0.00532 ± 0.065 |
| GTAGGGGA | 0.24 ± 0.067 |
| AATGAATA | 0.156 ± 0.018 |
